Data on 14 molecules can be found in PubChem BioAssay (NCATS).

Inconclusive results are not listed. Unmarked numbers belong to inactive results. Active and inactive are the calls of the source. Unless noted, calls follow the shape of the full dose curve.

The nature of test [1]: Cell Viability - BJ (AID 421).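 Also: potency is read from the fitted curve at half-maximal effect; cells exposed to compound for 40 hours at 37 °C before readout.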 The following applies: BJ fibroblast viability, qHTS. The essentials: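 Cytotoxicity as drop in intracellular ATP (CellTiter-Glo, 20 min RT) after 40 hr compound exposure of BJ fibroblasts at 37 °C. Titrations scaled between DMSO and 100 uM tamoxifen, Hill-fitted for AC50.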
For orientation: qHTS replaces the single test concentration by a dilution series.

Test [2] in a line: Cell Viability - Jurkat (AID 426;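 active = dose-dependent loss of cell ATP signal giving a full or clear fitted curve, ranked by lower potency value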;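 also: potency is read from the fitted curve at half-maximal effect; cells exposed to compound for 40 hours at 37 °C before ATP read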). The following applies: qHTS. In outline: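 Luminescent ATP read-out (CellTiter-Glo, 20 min at room temperature) after 40 hr compound exposure at 37 °C of Jurkat E6-1 cells, 5000/well. Decreased ATP taken as cytotoxicity; AC50 from standard Hill equation.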
Test [3] is described as follows: Cell Viability - Hek293 (AID 427;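 active = compounds whose dose-response curve shows a full or clear partial loss of cell viability, called from curve shape rather than a numeric limit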;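 also: potency is read from the fitted curve at half-maximal effect; cells exposed to compound for 40 hours at 37 °C before reading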). Particulars: qHTS. In outline:
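Luminescent ATP content (CellTiter-Glo, 20 min at room temperature) was measured after a 40 hr, 37 °C compound exposure of HEK293 cells. AC50 values came from Hill-equation fits of qHTS concentration-response data normalized to DMSO and 100 uM tamoxifen.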

Test [4] can be described thus: Cell Viability - HepG2 (AID 433). Also: potency is read from the fitted curve at half-maximal effect. The following applies: qHTS. The essentials:
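HepG2 hepatocellular carcinoma cells (1500/well) were treated with compounds for 40 h at 37 °C in complete medium; intracellular ATP was read by CellTiter-Glo luminescence. Data were normalized to DMSO and 100 uM tamoxifen, and AC50 came from Hill fits.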

Test [5] in a line: Cell Viability - MRC5 (AID 434).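 Also: potency is read from the fitted curve at half-maximal effect; potency reflects cytotoxicity seen as loss of intracellular ATP.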 The following applies: MRC5 lung fibroblast viability, qHTS. The essentials: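 ATP luminescence read-out (CellTiter-Glo, 20 min RT) after 40 hr, 37 °C compound exposure of 1500 MRC5 cells/well. Data normalized to DMSO (basal) and 100 uM tamoxifen (100% inhibition); AC50 from standard Hill equation.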
A short description of test [6]: Cell Viability - SK-N-SH (AID 435).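 Also: potency is read from the fitted curve at half-maximal effect; compound exposure lasted 40 h at 37 °C.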 Particulars: SK-N-SH neuroblastoma cell viability qHTS. The essentials: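 SK-N-SH human neuroblastoma cells (1500/well) were exposed to compounds in complete medium for 40 h at 37 °C, and intracellular ATP was then measured by CellTiter-Glo luminescence. AC50 was taken from Hill fits, normalized to DMSO and 100 uM tamoxifen.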
The target of test [7] is Mitogen-activated protein kinase 10 (Mus musculus) (UniProt Q61831). Kind of test: JNK3 AlphaScreen Assay (AID 530; active = well fitted curve in either direction with a large enough effect, not every such curve was filed as active;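 also: kinase came from lysate of stimulated human HepG2 cells; signal reports phosphorylation of biotinylated GST-cJun 1-79 at Ser73 with 10 µM ATP; % is scaled to controls: 0 for no effect and ±100 for the full control effect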). The following applies: JNK3 lysate, c-Jun phosphorylation; series mostly up to 57.1 µM. The essentials:
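HepG2 lysate (IL-1b/TNFa pre-activated) + biotin-GST-cJun 1-79 + anti-pSer73 cJun; cpd titration, 15 min RT; ATP 10 uM start; Tris pH 7.6, MgCl2, DTT, vanadate; beads in EDTA buffer; AlphaScreen.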
Background: In Alpha technology, singlet oxygen from a donor bead excites a nearby acceptor bead.

A short description of test [8]: Cell Viability - N2a (AID 540; active = well fitted curve in the direction sought with a large enough effect; an effect the other way counts as inactive or inconclusive;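 also: plate controls were DMSO alone for no effect and tamoxifen control for full effect; nearly all actives have a fitted effect of over 45% in size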). The following applies: N2a mouse neuroblastoma cell viability; activity change, negative = cytotoxicity: at 92.2 µM (top of the series). In outline: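 N2a mouse neuroblastoma, 1500 cells/well, 5 hr settle; compound 40 hr, 37 °C; CellTiter-Glo 20 min RT; luminescence; Hill-fit AC50.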
A short description of test [9]: Cell Viability - NIH 3T3 (AID 541; active = well fitted curve in the direction sought with a large enough effect; an effect the other way counts as inactive or inconclusive;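 also: plate controls were DMSO alone for no effect and tamoxifen positive control for full effect; nearly all actives have a fitted effect of over 25% in size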). Particulars: NIH 3T3 cell viability, qHTS; activity change, negative = cytotoxicity: at 92.2 µM (top of the series). The essentials: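 qHTS format; 40 hr compound exposure, 37 °C; CellTiter-Glo luminescence (cellular ATP) read-out after 20 min at RT. Decrease in ATP = cytotoxicity; AC50 from standard Hill fit.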
Test [10] in a line: Cell Viability - HUV-EC-C (AID 542; active = well fitted curve in the direction sought with a large enough effect; an effect the other way counts as inactive or inconclusive; also: % is scaled to controls: 0 for no effect and ±100 for the full control effect; nearly all actives have a fitted effect of over 35% in size). The following applies: HUV-EC-C endothelial cell viability, qHTS; series mostly up to 92.2 µM. In outline:
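Luminescent ATP read-out (CellTiter-Glo, 20 min room temperature) after 40 hr compound treatment of HUV-EC-C cells at 37 °C. Concentration-response data fitted with the standard Hill equation to give AC50; tamoxifen and doxorubicin served as positive controls.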

`O=Cc1ccc(CO)o1`: the Potency in [1], in test [2], in test [3], in test [4], in test [5] and in test [6] was over 92 µM each time. The molecule was called inactive in test [7]. Moreover, the activity change, negative = cytotoxicity in test [8] is 1.46%. For the same molecule, the Potency entry in test [9] and in test [10] was “inactive” throughout.
As for `FC(F)(F)c1cccc(Cl)c1`, the Potency in test [1], in test [2], in test [3], in [4], in test [5] and in test [6] was over 92 µM each time. Besides, the molecule was classed as inactive in [7]. Also, in test [8], the activity change, negative = cytotoxicity was -8.83%. Besides, the Potency entry in [9] and in test [10] was “inactive” in each case.
On to `C[C@@H]1CC2(OC[C@]3(C)O[C@H]23)O[C@H]2C[C@@]3(C)[C@@H]4CC[C@H]5C(C)(C)C(O[C@@H]6OC[C@@H](O)[C@H](O)[C@H]6O)CC[C@@]56C[C@@]46CC[C@]3(C)[C@@H]12` (stereo not given in full), for which the Potency in test [1], in test [2], in test [3], in test [4], in test [5] and in test [6] was over 92 µM each time. In test [7], the molecule was classed as inactive. Besides, the activity change, negative = cytotoxicity in test [8] was 11%. Further, the Potency entry in test [9] and in [10] was “inactive” each time.
With `Cc1cc(C)c(N)cc1C`, the Potency in [1], in [2], in test [3], in test [4], in [5] and in [6] was over 92 µM each time. In test [7], the molecule was called inactive. In test [8], the activity change, negative = cytotoxicity is -1.04%. Besides, the Potency result in test [9] and in test [10] was “inactive” throughout.
Consider `O=Cc1ccc(Cl)cc1`, for which the Potency in test [1], in test [2], in test [3], in [4], in test [5] and in test [6] was over 92 µM in each case. For the same molecule, the molecule was classed as inactive in test [7]. For the same molecule, the activity change, negative = cytotoxicity in [8] is -2.43%. For the same molecule, the Potency entry in test [9] and in test [10] was “inactive” each time.
Take `ClCCl`: the Potency in [1], in [2], in test [3], in test [4], in [5] and in [6] was over 92 µM throughout. Further, in [7], the call was inactive. Also, the activity change, negative = cytotoxicity in test [8] was -5.52%. In addition, the Potency result in [9] and in test [10] was “inactive” in each case.
Regarding `O=[N+]([O-])c1cccc(Cl)c1`, the Potency in test [1], in test [2], in test [3], in test [4], in test [5] and in test [6] was over 92 µM throughout. In addition, the call in test [7] was inactive. For the same molecule, in [8], the activity change, negative = cytotoxicity is -8.23%. Moreover, the Potency entry in test [9] and in test [10] was “inactive” throughout.
For `C[C@@H]1O[C@@H](O[C@@H]2[C@@H](O)[C@H](OCCc3ccc(O)c(O)c3)O[C@H](CO[C@@H]3O[C@H](CO)[C@@H](O)[C@H](O)[C@H]3O)[C@H]2OC(=O)/C=C/c2ccc(O)c(O)c2)[C@H](O)[C@H](O)[C@H]1O`, the Potency in [1], in [2], in test [3], in test [4], in test [5] and in [6] was over 92 µM in each case. The outcome in [7] was inactive. The activity change, negative = cytotoxicity in test [8] is -12.1%. Also, the Potency result in [9] and in [10] was “inactive” throughout.
For `Cc1ccc2c(c1[N+](=O)[O-])C(=O)c1ccccc1C2=O`, the Potency in [1] is over 92 µM; in [2] it was over 92 µM; in [3], 0.351 µM (active); in test [4], over 92 µM; in test [5], over 92 µM; in test [6], over 92 µM. Further, the call in test [7] was inactive. Also, the activity change, negative = cytotoxicity in [8] was 3.24%. For the same molecule, the Potency result in test [9] and in test [10] was “inactive” throughout.
In the case of `CCC(C)(C)C(=O)O`, the Potency in test [1], in test [2], in test [3], in [4], in test [5] and in test [6] was over 92 µM each time. Also, the call in [7] was inactive. The activity change, negative = cytotoxicity in test [8] was 6.55%. Further, the Potency entry in test [9] and in test [10] was “inactive” each time.
In the case of `COCCOC(=O)c1ccccc1C(=O)OCCOC`, the Potency in [1], in [2], in test [3], in test [4], in [5] and in [6] was over 92 µM each time. Further, the result in test [7] was inactive. Besides, the activity change, negative = cytotoxicity in test [8] was 4.24%. The Potency entry in [9] and in [10] was “inactive” in each case.
With `Nc1nc(CC(=O)O)cs1`, the Potency in [1], in [2], in [3], in [4], in test [5] and in test [6] was over 92 µM each time. For the same molecule, the outcome in test [7] was inactive. Further, the activity change, negative = cytotoxicity in test [8] was 6.3%. The Potency result in [9] and in test [10] was “inactive” each time.
For `ClC/C=C/CCl`, the Potency in [1], in test [2], in [3], in [4], in test [5] and in [6] was over 92 µM throughout. Further, the call in test [7] was inactive. Besides, the activity change, negative = cytotoxicity in [8] was -2.88%. Moreover, the Potency result in test [9] and in test [10] was “inactive” throughout.
On to `OC(CCl)CCl`, for which the Potency in [1], in test [2], in test [3], in [4], in test [5] and in test [6] was over 92 µM throughout. Moreover, the call in test [7] was inactive. Also, the activity change, negative = cytotoxicity in test [8] was -4.88%. Also, the Potency entry in [9] and in test [10] was “inactive” in each case.
